LmPK inh – inhibitors of Leishmania mexicana pyruvate kinase. Q27686. purified LmPK, Kinase-Glo ATP luminescence, 1 h. Potency, µM (highest dose often 57.5 µM), without a hit: top-dose activity change, negative = inhibition, hits mostly inhibitors. 290,000 compounds, 0.37% hits
Target sequence (Q27686 whole entry, looked up): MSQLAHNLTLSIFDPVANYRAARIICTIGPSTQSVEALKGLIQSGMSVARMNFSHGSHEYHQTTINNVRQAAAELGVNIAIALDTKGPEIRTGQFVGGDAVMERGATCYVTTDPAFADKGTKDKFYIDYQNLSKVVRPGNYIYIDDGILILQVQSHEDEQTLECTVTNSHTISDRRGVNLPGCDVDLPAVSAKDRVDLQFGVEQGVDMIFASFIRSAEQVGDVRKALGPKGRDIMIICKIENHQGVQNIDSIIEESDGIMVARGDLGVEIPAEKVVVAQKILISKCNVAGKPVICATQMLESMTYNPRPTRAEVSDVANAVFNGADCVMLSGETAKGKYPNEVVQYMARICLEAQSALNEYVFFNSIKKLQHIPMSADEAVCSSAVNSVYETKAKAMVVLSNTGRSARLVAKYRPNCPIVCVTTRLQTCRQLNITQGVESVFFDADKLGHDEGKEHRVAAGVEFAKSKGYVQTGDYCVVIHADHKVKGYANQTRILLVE
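Kinase-Glo luminescence read after 1 h RT reaction of 0.1 nM LmPK with 0.5 mM PEP and 0.1 mM ADP. Activity scaled between uninhibited and enzyme-free controls.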
RE007 growth inh – less growth of the S. pombe RE007 Vpr strain | AID 651644 | S. pombe RE007 Vpr strain, BacTiter-Glo ATP luminescence, 24 h | Potency, µM (highest dose often 92.2 µM), inactives show top-dose activity change, negative = less growth, actives largely listed as inhibitors | 360,000 compounds, 0.21% hits; active = well fitted falling curve with a large enough effect; inconclusive = small, poorly fitted or top-dose-only effect; inactive = no such curve, though single readings can be large or run the other way; note: nearly all actives have a fitted effect of over 50% in size
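Fission yeast strain RE007, carrying one chromosomally integrated HIV-1 vpr copy, was seeded at OD 0.01 in PMG+AL medium with 23 nL pinned compound. After 24 h at 30 °C and 99% humidity, viability was read by BacTiter-Glo luminescence.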
Sm TGR block – blocks Schistosoma mansoni thioredoxin glutathione reductase; Q962Y6; 360,000 compounds, 3% hits; Potency, µM (doses to about 114 µM), for inactives: top-dose activity change, negative = inhibition, most hits filed as inhibitors; purified TGR, DTNB reduction, TNB absorbance 405 nm; note: nearly all actives have a fitted effect of over 60% in size
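TGR 20 nM + NADPH 100 uM (dispensed conc.), cpd preinc 15 min RT; start with NADPH (500 uM addition) then DTNB (15 mM addition). Kinetic TNB absorbance, 405 nm filter. Four-parameter Hill fit across titration.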
TbPYK inhibitor – T. brucei pyruvate kinase inhibition | 410,000 compounds, 0.12% hits | TbPYK enzyme, Kinase-Glo Plus ATP luminescence, 45 min | Potency, µM (top dose mostly 76.8 µM), inactives show at the highest dose activity, negative = inhibition, actives largely listed as inhibitors; note: nearly all actives have a fitted effect of over 50% in size
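Quantitative HTS: titrated library compounds versus trypanosomal pyruvate kinase in TEA buffer (pH 7.2) containing KCl, MgCl2, BSA and Tween-20. Reactions were initiated with ADP, 130 uM final. Kinase-Glo Plus luminescence was read after 45 min at RT.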
Starred values were filed as active, the others as inactive; [ ] = dose if it differs, or a comment. Compounds with a hit are over-represented: about 3% of the library has one in this group of screens. Unless noted, calls come from the whole dose curve; as a rule, active = well fitted curve in the direction sought with a large enough effect; inconclusive = small, poorly fitted or top-dose-only effect, or another doubt; inactive = no such curve, though single readings can be large; an effect the other way counts as inactive or inconclusive. % is set by controls: 0 for no effect and ±100 for the full control effect; potency is the fitted concentration of half-maximal effect.

What do the screens show for `Fc1ccc(C(c2nnnn2C2CCCC2)N(Cc2ccco2)CC2CCCO2)cc1` (configuration not stated)?
LmPK inh: 3%; RE007 growth inh: -19%; Sm TGR block: -11%; TbPYK inhibitor: -5%

Results for CC(=O)Nc1ccc(NC(=O)CCn2c(=S)oc3ccccc32)cc1 ?
LmPK inh: 2%; RE007 growth inh: -7%; Sm TGR block: -9%; TbPYK inhibitor: 0%

Results for Cc1ccccc1CN1CCNC(=O)C1CC(=O)O (configuration not stated) ?
LmPK inh: 3%; RE007 growth inh: -9%; Sm TGR block: 25µM*; TbPYK inhibitor: 3%

Results for COc1ccc(-c2nc(CS(=O)CC(=O)NC3CCCC3)c(C)o2)cc1OC (configuration not stated) ?
LmPK inh: 2%; RE007 growth inh: -10%; Sm TGR block: 20µM*; TbPYK inhibitor: -4%

What do the screens show for `CCOC(=O)[C@H]1[C@H]2COc3ccc(C)cc3[C@@H]2N2C(=O)CN(Cc3ccco3)C(=O)[C@@]12C`?
RE007 growth inh: 4%; Sm TGR block: 14µM*; TbPYK inhibitor: -14%

Results for CC(=O)c1sc(NC(=O)C=C(C)C)nc1C ?
LmPK inh: inconclusive; RE007 growth inh: -5%; Sm TGR block: 2%; TbPYK inhibitor: -3%

Results for NC(=O)c1c(NC(=O)CSc2nnc(-c3ccccc3)n2CC2CCCO2)sc2c1CCC2 (configuration not stated) ?
LmPK inh: -1%; RE007 growth inh: 5%; Sm TGR block: 28µM*; TbPYK inhibitor: 0%

What do the screens show for `CCN(CC)C1CC(=O)N(c2ccc(Br)cc2)C1=O` (configuration not stated)?
LmPK inh: 0%; RE007 growth inh: 2µM*; Sm TGR block: 7.1µM*; TbPYK inhibitor: 7%

What do the screens show for `S=C=Nc1ccc(N=C=S)cc1`?
TbPYK inhibitor: -3%

Results for CSc1ccc(CN2CCC2(C)C(=O)NC2CCc3ccccc32)cc1 (configuration not stated) ?
RE007 growth inh: -11%[18.4 µM]; TbPYK inhibitor: 0%

What do the screens show for `COC(=O)c1ccc(N2C(=O)CC(N3CCC(O)(c4ccc(Br)cc4)CC3)C2=O)cc1` (configuration not stated)?
LmPK inh: 5%; RE007 growth inh: 35µM*; Sm TGR block: 45µM*; TbPYK inhibitor: -4%

How did CCCc1cc(Nc2c(C)n(C)n(-c3ccccc3)c2=O)n2c(nc3ccccc32)c1C#N do in these assays?
LmPK inh: 1%; RE007 growth inh: -3%; Sm TGR block: 14µM*; TbPYK inhibitor: 4%

How did CN=c1scc(-c2ccccc2F)n1/N=C/c1ccc(O)c(O)c1O do in these assays?
LmPK inh: inconclusive; RE007 growth inh: inconclusive; Sm TGR block: 18µM*; TbPYK inhibitor: inconclusive

How did COc1ccc(C(=O)OCC#CCSc2nnc(-c3cccc4ccccc34)o2)cc1 do in these assays?
Sm TGR block: -22%; TbPYK inhibitor: 1%

What do the screens show for `CSc1cccc(NC(=S)N2CCC(N(C)C3CCCCCC3)CC2)c1`?
LmPK inh: 0%; RE007 growth inh: -5%; Sm TGR block: 50µM*; TbPYK inhibitor: 4%

What do the screens show for `CCSc1nnc(NC(=O)/C=C/c2ccco2)s1`?
LmPK inh: 10%; RE007 growth inh: -3%; Sm TGR block: 22µM*; TbPYK inhibitor: -1%

Results for COc1cccc(-c2nc(CS(=O)CC(=O)N3CCC4(CC3)OCCO4)c(C)o2)c1 (configuration not stated) ?
LmPK inh: 0%; RE007 growth inh: 1%; Sm TGR block: 5µM*; TbPYK inhibitor: -7%

What do the screens show for `Cc1nnc(SCc2ccccc2Cl)c2cc3occc3n12`?
Sm TGR block: 11%; TbPYK inhibitor: -4%

What do the screens show for `CN(Cc1ccncn1)C(=O)C1CCC(=O)N(Cc2cccc(C(F)(F)F)c2)C1` (configuration not stated)?
LmPK inh: 1%; RE007 growth inh: 15%; Sm TGR block: 0%; TbPYK inhibitor: -8%

Results for C=CCn1c(SCC(=O)NCC2CCCO2)nc2scc(-c3ccccc3)c2c1=O (configuration not stated) ?
LmPK inh: -4%; RE007 growth inh: 11%; Sm TGR block: 1%; TbPYK inhibitor: -8%

Results for CCN(CC)S(=O)(=O)c1cccc(C(=O)Nc2ccc(S(=O)(=O)NC3=NCCCCC3)cc2)c1 ?
RE007 growth inh: 5%; Sm TGR block: -1%; TbPYK inhibitor: -5%

Results for COCCn1c(C)cc(O)c(C(c2ccccc2)N2CCN(c3ccc(F)cc3)CC2)c1=O (configuration not stated) ?
Sm TGR block: 3.2µM*; TbPYK inhibitor: 5%

How did C#CC[N+](CC)(CC)CC#Cc1cccc(Cl)c1 do in these assays?
LmPK inh: -1%; RE007 growth inh: -6%; Sm TGR block: -6%; TbPYK inhibitor: -1%

Results for COc1ccc(C2C(C(=O)c3ccco3)=C(O)C(=O)N2c2nnc(C)s2)cc1 (configuration not stated) ?
LmPK inh: 9%; RE007 growth inh: 2%; TbPYK inhibitor: -15%

What do the screens show for `Nc1cc(-c2ccco2)no1`?
LmPK inh: -2%; RE007 growth inh: -14%; Sm TGR block: 28µM*; TbPYK inhibitor: -7%

How did CC1CCCC(NC(=O)c2cccc(S(=O)(=O)N3CCOCC3)c2)C1C (configuration not stated) do in these assays?
RE007 growth inh: -9%; TbPYK inhibitor: -3%

Results for CCCCNC(=O)C1c2ccccc2OCC(=O)N1CCc1ccc(OC)c(OC)c1 (configuration not stated) ?
RE007 growth inh: 15%; TbPYK inhibitor: -3%

How did Cc1ccccc1-c1noc(-c2ccccc2C(=O)NCc2ccco2)n1 do in these assays?
LmPK inh: 2%; RE007 growth inh: 4%; Sm TGR block: 13µM*; TbPYK inhibitor: -11%

How did O=[N+]([O-])c1cccc(SSc2cccc([N+](=O)[O-])c2)c1 do in these assays?
RE007 growth inh: inconclusive; TbPYK inhibitor: 11µM*

What do the screens show for `Cc1cc(-n2c(C)nc3ccccc3c2=O)ccc1NC(=O)c1cccc([N+](=O)[O-])c1C`?
Sm TGR block: -1%; TbPYK inhibitor: -8%

What do the screens show for `COc1ccc(C2Nc3cccc4cccc(c34)N2)cc1Br`?
LmPK inh: -4%; RE007 growth inh: -1%; Sm TGR block: 25µM*; TbPYK inhibitor: -15%

What do the screens show for `O=C(O)c1cccc(Cn2c(Cl)c(/C=N/NC(=O)c3cccc(O)c3)sc2=O)c1`?
LmPK inh: 2%; RE007 growth inh: -5%; Sm TGR block: 9%; TbPYK inhibitor: -12%

How did CCOc1ccccc1NC(=O)CSc1nnc(-c2ccccn2)n1Cc1ccco1 do in these assays?
LmPK inh: -2%; RE007 growth inh: 13%; Sm TGR block: inconclusive; TbPYK inhibitor: -6%

Results for CCN(CC)c1ccc(N)cc1 ?
RE007 growth inh: -28%; Sm TGR block: -20%; TbPYK inhibitor: -3%

What do the screens show for `Cc1nc(N2CCCCC2)c2c(C)c(C(=O)Nc3ccc4c(c3)OCCO4)sc2n1`?
LmPK inh: 9%; RE007 growth inh: 6%; Sm TGR block: -1%; TbPYK inhibitor: 2%

Results for Cc1ccc(-c2nc(CS(=O)CC(=O)NCc3ccc4c(c3)OCO4)c(C)o2)cc1 (configuration not stated) ?
LmPK inh: -3%; RE007 growth inh: -25%; Sm TGR block: 22µM*; TbPYK inhibitor: -9%

Assay outcomes (PubChem BioAssay)
